For experiment [1], the target named is Platelet-derived growth factor receptor beta (Homo sapiens) (UniProt P09619). The settings on record: at 1 µM.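 Note: each value is a mean percent inhibition.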
For experiment [2], the target named is Tyrosine-protein kinase FRK (Homo sapiens) (UniProt P42685). The settings on record: at 0.1 µM.
The target is the same in experiment [3]. The settings on record: at 1 µM.
Experiment [4] has as its target Protein-tyrosine kinase 2-beta (Homo sapiens) (UniProt Q14289). The settings on record: at 0.1 µM.
The target is the same in experiment [5]. To be noted: at 1 µM.
The target in experiment [6] is Proto-oncogene tyrosine-protein kinase receptor Ret (Homo sapiens) (UniProt P07949). To be noted: at 0.1 µM.
Experiment [7] has the same target. To be noted: at 1 µM.
Experiment [8] relates to Proto-oncogene tyrosine-protein kinase receptor Ret (Homo sapiens), P07949 [V804L]. The settings on record: at 0.1 µM.
For experiment [9] the test system is unchanged. To be noted: at 1 µM.
For experiment [10], the system named is Proto-oncogene tyrosine-protein kinase receptor Ret (Homo sapiens), P07949 [Y791F]. The settings on record: at 0.1 µM.
Sequence of Proto-oncogene tyrosine-protein kinase receptor Ret (Homo sapiens), P07949 [Y791F] (P07949 whole entry Y791F): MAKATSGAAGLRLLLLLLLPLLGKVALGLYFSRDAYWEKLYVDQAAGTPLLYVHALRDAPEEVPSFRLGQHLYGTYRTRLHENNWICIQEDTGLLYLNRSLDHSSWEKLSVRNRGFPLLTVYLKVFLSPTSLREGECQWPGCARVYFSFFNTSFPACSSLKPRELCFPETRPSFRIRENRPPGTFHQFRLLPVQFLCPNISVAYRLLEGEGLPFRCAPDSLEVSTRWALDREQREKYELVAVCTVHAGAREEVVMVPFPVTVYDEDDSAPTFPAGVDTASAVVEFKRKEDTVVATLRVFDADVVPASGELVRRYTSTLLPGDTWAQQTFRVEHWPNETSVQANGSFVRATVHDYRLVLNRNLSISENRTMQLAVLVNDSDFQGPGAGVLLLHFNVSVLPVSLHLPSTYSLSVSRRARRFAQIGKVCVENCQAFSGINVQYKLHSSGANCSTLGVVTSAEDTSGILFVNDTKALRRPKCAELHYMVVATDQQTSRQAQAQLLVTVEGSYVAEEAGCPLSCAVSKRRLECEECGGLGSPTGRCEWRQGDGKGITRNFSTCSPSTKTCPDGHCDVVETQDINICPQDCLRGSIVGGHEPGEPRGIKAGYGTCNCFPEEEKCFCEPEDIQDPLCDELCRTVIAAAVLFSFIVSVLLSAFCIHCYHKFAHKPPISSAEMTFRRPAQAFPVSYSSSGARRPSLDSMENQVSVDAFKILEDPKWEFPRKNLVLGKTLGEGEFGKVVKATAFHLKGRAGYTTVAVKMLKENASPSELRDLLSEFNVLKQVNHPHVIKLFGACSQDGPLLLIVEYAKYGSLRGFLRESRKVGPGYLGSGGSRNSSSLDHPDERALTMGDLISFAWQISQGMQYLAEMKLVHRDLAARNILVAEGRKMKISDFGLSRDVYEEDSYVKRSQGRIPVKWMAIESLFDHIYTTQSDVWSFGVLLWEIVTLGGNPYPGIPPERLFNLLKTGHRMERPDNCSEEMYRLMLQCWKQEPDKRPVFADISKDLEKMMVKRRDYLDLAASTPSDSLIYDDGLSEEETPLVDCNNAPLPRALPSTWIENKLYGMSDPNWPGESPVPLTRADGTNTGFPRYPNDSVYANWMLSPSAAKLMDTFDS

Sequence of Proto-oncogene tyrosine-protein kinase receptor Ret (Homo sapiens) (P07949 whole entry): as the sequence (P07949 whole entry Y791F) above, with F791Y counted along it
Sequence of Tyrosine-protein kinase FRK (Homo sapiens) (P42685 whole entry): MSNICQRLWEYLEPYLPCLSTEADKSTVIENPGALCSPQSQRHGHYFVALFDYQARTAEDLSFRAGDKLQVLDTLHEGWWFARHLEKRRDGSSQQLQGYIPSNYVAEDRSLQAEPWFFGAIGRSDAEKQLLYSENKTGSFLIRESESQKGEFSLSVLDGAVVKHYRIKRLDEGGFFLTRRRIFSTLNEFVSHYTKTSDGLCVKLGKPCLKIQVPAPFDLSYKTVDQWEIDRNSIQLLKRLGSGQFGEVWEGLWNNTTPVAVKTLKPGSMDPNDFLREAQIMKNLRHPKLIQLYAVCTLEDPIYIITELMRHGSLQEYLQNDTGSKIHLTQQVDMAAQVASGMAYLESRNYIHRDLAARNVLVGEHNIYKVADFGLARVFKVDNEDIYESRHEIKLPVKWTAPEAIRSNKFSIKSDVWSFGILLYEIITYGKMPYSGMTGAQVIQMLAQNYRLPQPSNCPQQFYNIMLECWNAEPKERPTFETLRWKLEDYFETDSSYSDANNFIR
Sequence of Proto-oncogene tyrosine-protein kinase receptor Ret (Homo sapiens), P07949 [V804L] (P07949 whole entry V804L): as the sequence (P07949 whole entry Y791F) above, with F791Y, V804L counted along it
Sequence of Protein-tyrosine kinase 2-beta (Homo sapiens) (Q14289 whole entry, looked up): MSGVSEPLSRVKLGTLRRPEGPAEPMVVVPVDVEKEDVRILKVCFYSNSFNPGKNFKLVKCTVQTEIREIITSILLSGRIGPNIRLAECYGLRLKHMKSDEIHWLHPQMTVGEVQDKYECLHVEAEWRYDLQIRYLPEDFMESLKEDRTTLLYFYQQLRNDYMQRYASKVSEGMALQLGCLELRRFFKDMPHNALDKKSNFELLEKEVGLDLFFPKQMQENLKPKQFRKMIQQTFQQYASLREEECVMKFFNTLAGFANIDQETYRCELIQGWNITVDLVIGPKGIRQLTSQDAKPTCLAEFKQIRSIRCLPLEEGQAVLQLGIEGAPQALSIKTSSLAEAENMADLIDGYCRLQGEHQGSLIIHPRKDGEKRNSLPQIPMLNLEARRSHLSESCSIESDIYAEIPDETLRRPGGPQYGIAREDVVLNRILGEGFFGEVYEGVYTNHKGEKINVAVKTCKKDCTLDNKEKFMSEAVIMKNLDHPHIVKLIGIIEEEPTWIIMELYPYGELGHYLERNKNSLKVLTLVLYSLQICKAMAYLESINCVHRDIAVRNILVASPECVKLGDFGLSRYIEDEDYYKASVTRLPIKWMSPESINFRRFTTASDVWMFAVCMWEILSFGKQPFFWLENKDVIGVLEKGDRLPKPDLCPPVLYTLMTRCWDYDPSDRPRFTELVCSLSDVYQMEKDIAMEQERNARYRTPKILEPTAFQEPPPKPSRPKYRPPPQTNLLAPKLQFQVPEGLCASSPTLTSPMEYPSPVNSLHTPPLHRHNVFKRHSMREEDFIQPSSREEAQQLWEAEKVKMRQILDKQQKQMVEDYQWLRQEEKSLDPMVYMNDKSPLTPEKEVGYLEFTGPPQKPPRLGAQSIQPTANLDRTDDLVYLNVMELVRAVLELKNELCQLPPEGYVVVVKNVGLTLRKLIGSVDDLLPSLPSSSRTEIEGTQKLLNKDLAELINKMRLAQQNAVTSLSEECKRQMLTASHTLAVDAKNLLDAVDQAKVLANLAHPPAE
Sequence of Platelet-derived growth factor receptor beta (Homo sapiens) (P09619 whole entry): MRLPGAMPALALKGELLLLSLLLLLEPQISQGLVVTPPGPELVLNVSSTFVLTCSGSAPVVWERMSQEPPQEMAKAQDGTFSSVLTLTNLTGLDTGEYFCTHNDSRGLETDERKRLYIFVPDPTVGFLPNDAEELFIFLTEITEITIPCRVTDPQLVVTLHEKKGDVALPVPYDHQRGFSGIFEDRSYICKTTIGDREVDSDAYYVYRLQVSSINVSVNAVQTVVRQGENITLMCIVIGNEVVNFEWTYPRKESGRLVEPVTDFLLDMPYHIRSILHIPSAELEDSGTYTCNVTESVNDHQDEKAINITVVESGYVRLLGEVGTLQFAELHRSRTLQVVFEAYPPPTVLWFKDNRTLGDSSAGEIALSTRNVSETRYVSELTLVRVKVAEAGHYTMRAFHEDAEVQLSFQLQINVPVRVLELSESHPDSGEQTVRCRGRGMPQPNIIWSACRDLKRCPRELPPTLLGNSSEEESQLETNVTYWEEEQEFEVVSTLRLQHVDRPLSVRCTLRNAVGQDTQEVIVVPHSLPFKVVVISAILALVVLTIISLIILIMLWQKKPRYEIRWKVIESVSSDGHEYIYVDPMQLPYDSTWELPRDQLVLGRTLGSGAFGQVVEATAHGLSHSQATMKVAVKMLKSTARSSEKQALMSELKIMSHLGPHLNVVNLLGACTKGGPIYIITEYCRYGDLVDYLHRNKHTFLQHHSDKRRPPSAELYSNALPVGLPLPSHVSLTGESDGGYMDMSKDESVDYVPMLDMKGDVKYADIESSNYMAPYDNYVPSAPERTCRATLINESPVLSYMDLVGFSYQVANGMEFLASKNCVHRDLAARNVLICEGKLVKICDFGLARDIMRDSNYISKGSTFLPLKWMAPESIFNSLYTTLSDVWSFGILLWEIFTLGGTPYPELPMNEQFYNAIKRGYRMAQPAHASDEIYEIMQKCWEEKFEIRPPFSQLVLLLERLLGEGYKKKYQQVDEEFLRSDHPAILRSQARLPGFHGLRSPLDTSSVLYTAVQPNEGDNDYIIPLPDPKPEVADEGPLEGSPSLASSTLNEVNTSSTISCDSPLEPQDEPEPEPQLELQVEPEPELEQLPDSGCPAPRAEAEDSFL

One may read the inhibition as the drop in the measured response relative to a control, in per cent. For the molecule `CN1CCC(C(=O)Nc2n[nH]c3nnc(-c4ccccc4)cc23)CC1`, the inhibition in experiment [1] amounted to 7.79%; in [2], 2.63%; in [3] it was 2.86%; in [4] it was 13.3%; in experiment [5] it was 15.2%; in [6], 1.29%. Further, the inhibition in experiment [7] came out at 2.61%; in experiment [8] it was 4.66%; in [9], 14.7%; in experiment [10] it was 3.08%.
Take `CCn1c(-c2nonc2N)nc2cnc(Oc3cccc(NC(=O)c4ccc(OCCN5CCOCC5)cc4)c3)cc21`: the inhibition in experiment [1] amounted to 9.39%; in [2] it was 2.25%; in experiment [3], 0.86%; in experiment [4] it was 4.56%; in experiment [5], 13%; in [6] it was 6.91%. The inhibition in [7] came out at 10.4%; in experiment [8], 2.37%; in experiment [9] it was 6.08%; in [10], 5.99%.
With `COC(=O)Nc1nc2cc(Oc3cccc(NC(=O)Nc4cc(C(F)(F)F)ccc4F)c3)ccc2[nH]1`, the inhibition in [1] is 45.3%; in experiment [2], -0.02%; in [3], 1.37%; in experiment [4], 0.22%; in experiment [5] it was -4.43%; in experiment [6], 17%. For the same molecule, the inhibition in experiment [7] is 61.1%; in [8] it was 4.35%; in [9], 8.1%; in [10] it was 9.63%.
Regarding `[O-][S+]1CCN(Cc2ccc(-c3ccc4ncnc(Nc5ccc(OCc6ccccc6)c(F)c5)c4c3)o2)CC1`, the inhibition was 3.24% in experiment [1]; 0.91% in experiment [2]; 1.11% in [3]; 2.85% in experiment [4]; -2.53% in [5]; 6.29% in [6]. The inhibition in experiment [7] amounted to 9.08%; in experiment [8], 8.58%; in [9], 5.31%; in experiment [10] it was 1.94%.
Take `CNC(=O)c1cncc(/C=C/c2c(Cl)cccc2Cl)c1`: the inhibition in experiment [1] was 17.8%; in experiment [2], 3.04%; in [3] it was 11%; in experiment [4], 4.56%; in experiment [5] it was 7.83%; in experiment [6] it was 3.32%. Besides, the inhibition turned out to be 12.3% in experiment [7], 3.35% in experiment [8], 10.2% in [9] and 14.7% in experiment [10].
Regarding `NC(=O)c1cccc(Nc2nccc(Nc3cccc4[nH]ncc34)n2)c1`, the inhibition in experiment [1] stood at 84%; in [2], 61.6%; in [3] it was 93.9%; in experiment [4] it was 9.7%; in experiment [5], 65.5%; in experiment [6], 37.8%. In addition, the inhibition in [7] worked out at 82.1%; in experiment [8] it was 5.88%; in experiment [9], 39.4%; in [10], 46%.
As to `NS(=O)(=O)c1ccc(N/N=C2\C(=O)Nc3ccc(C(=O)NCCc4c[nH]cn4)cc32)cc1`, the inhibition in [1] stood at 82.7%; in [2] it was 0.73%; in [3] it was 3.44%; in experiment [4] it was 12.8%; in experiment [5] it was 24.2%; in experiment [6], 15.3%. Also, the inhibition in experiment [7] came to 57.8%; in experiment [8] it was 42.6%; in experiment [9], 83.5%; in experiment [10], 22.8%.
As for `Fc1cccc(COc2ccc(Nc3ncnc4cc(-c5ccc[nH]5)sc34)cc2Cl)c1`, the inhibition came out at 8.52% in experiment [1]; 2.14% in [2]; 2.25% in experiment [3]; 7.86% in experiment [4]; 11.5% in [5]; 9% in experiment [6]. For the same molecule, the inhibition in experiment [7] is 11.5%; in [8], 3.25%; in [9], 8.38%; in experiment [10] it was 7.54%.
For `COc1ccc2cc(-c3c(-c4ccncc4)nc(-c4ccc([S+](C)[O-])cc4)n3C)ccc2c1` (stereo not given), the inhibition in [1] worked out at 4.23%; in experiment [2] it was 2.23%; in [3], 1.18%; in experiment [4], 3.6%; in experiment [5], 4.13%; in experiment [6] it was 4.55%. Besides, the inhibition in [7] is 8.7%; in experiment [8] it was 3.54%; in experiment [9] it was -0.15%; in [10], 5.77%.
For the molecule `COc1cc2ncn(-c3cc(O[C@H](C)c4ccccc4Cl)c(C(N)=O)s3)c2cc1OC`, the inhibition in [1] amounted to 95.3%; in experiment [2], 2.17%; in experiment [3], 2.07%; in [4] it was 10.3%; in experiment [5], 32.2%; in [6], 18.2%. Also, the inhibition is 51.8% in experiment [7], 19.5% in experiment [8], 54.8% in [9] and 20.7% in experiment [10].
Turning to `CS(=O)(=O)Nc1ccc(N/C=C2\C(=O)Nc3ccccc32)cc1`, the inhibition in [1] is 38%; in experiment [2], -0.66%; in experiment [3] it was 0.76%; in experiment [4], -3.21%; in experiment [5] it was 20.1%; in experiment [6], 10.4%. The inhibition in experiment [7] is 49.4%; in experiment [8], 17.9%; in experiment [9] it was 66.2%; in experiment [10], 8.53%.
For `CC(=O)Nc1cccc(C#Cc2cncnc2Nc2ccc(OCc3cccc(F)c3)c(Cl)c2)n1`, the inhibition was 9.6% in [1]; 0.61% in experiment [2]; 1.2% in experiment [3]; -2.77% in experiment [4]; 8.14% in experiment [5]; -1.11% in experiment [6]. The inhibition in experiment [7] came out at 2.59%; in [8], 0.14%; in experiment [9], 10.2%; in [10], 0.37%.
For `Nc1nc(-c2ccccn2)c(-c2ccc3ncccc3n2)s1`, the inhibition in [1] amounted to 7.71%; in experiment [2], 2.13%; in experiment [3] it was 1.57%; in experiment [4], 8.82%; in [5] it was 12.2%; in experiment [6], 1.19%. The inhibition in [7] stood at 4.76%; in experiment [8], 1.3%; in [9] it was 5.95%; in experiment [10], 2.3%.
Turning to `CC1=C(C(=O)Nc2ccc3[nH]ncc3c2)C(c2ccc(F)cc2)NC(=O)N1` (stereo not given), the inhibition stood at 6.86% in [1]; 1.9% in [2]; 1.47% in [3]; 10.1% in experiment [4]; 8.37% in experiment [5]; 6.58% in experiment [6]. For the same molecule, the inhibition in experiment [7] came to 35%; in experiment [8], 6.27%; in experiment [9], 35.5%; in experiment [10] it was 8.37%.
Regarding `CCc1cccc(NC(=O)Nc2ccc(Oc3ccc4nc(NC(=O)OC)[nH]c4c3)cc2)c1`, the inhibition in [1] is 56.3%; in [2], -0.04%; in experiment [3], 2.98%; in experiment [4], 0.73%; in [5], 8.1%; in experiment [6] it was 72.8%. Moreover, the inhibition was determined as 79.9% in experiment [7], 35.6% in experiment [8], 63.1% in [9] and 53.5% in experiment [10].
On to `CCn1c(-c2nonc2N)nc2ccncc21`, for which the inhibition stood at 5.63% in experiment [1]; 0.98% in [2]; 0.17% in experiment [3]; 3.23% in experiment [4]; 7.52% in experiment [5]; 2.99% in [6]. Moreover, the inhibition is 5.58% in experiment [7], 4.69% in experiment [8], -1.85% in [9] and 1.52% in experiment [10].
For the molecule `CCn1c(-c2nonc2N)nc2c(C#CC(C)(C)O)nc(OC[C@@H](N)c3ccccc3)cc21`, the inhibition in experiment [1] was 50.8%; in experiment [2], 1.13%; in [3], 1.5%; in [4], -0.92%; in experiment [5], 9.22%; in experiment [6] it was 7.49%. In addition, the inhibition amounted to 41.1% in [7], 2.03% in experiment [8], 14.4% in experiment [9] and 10.7% in experiment [10].

Values taken from ChEMBL document CHEMBL1961873, “Compounds: GSK PKIS; Assays: Nanosyn kinase panel” (2012).
